# Assay results published in PubChem BioAssay (NCI).
# The panel holds about 79,000 compounds, 15% with a hit somewhere; the sample as a whole holds those more often. Active and inactive are the calls of the source. Cut-off read from the data, not from the text of the source: active = growth inhibition above about 70%; inactive = the rest.
# Test: NCI Yeast Anticancer Drug Screen. Data for the rad52 strain (AID 147);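 note: 0% = growth of vehicle-treated control cultures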
# Conditions: S. cerevisiae rad52 mutant growth inhibition; at 1.2 µM; stronger effect = higher value
# Procedure, shortened: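 Screen used a yeast mutant impaired in DNA repair. After compound exposure, growth was measured. Values reflect inhibition compared with vehicle-treated cells.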
row,Compound,growth inhibition
1,CCS(=O)(=O)c1ccc(/C=C/C=N/NC(=S)NCC(C)C)cc1,5% (inactive)
2,CCC(=O)Oc1c(Cl)cc(Cl)c2ccccc12,-2% (inactive)
3,COc1cc2c3c(cccc3c1)C(=O)N(CCN(C)C)C2=O,-43% (inactive)
4,CN(C)c1ccc(C(C#N)=C(C#N)C#N)cc1,-2% (inactive)
5,O=C(CCCN1CCC2(CC1)CC(=O)N(N1CCCCCC1)C2=O)c1ccc(F)cc1,23% (inactive)
6,O=C1C2C(C(=O)N1c1ccc(OCc3ccccc3)cc1)C1c3ccccc3C2C2CCCCN21 (configuration not stated),-3% (inactive)
7,CCN(CC)CCC(=O)c1ccc(Oc2ccc(F)cc2)cc1,-23% (inactive)
8,O=Nc1c(NO)ccc2nn(-c3ccccc3)nc12,29% (inactive)
9,CC(=O)SCCC[Si](C)(C)CCCSC(C)=O,-1% (inactive)
10,O=C(O)C1CCCCC1c1c2ccc(=O)c(O)c-2oc2c(O)c(O)ccc12 (configuration not stated),-18% (inactive)
11,Cc1ccc(NN(NC(=O)OC(C)C)C(=O)OC(C)C)cc1,-2% (inactive)
12,O=C1c2ccccc2C(=O)c2cc(CBr)ccc21,5% (inactive)
13,Cc1c(C(Cc2ccccc2N(C)C(=O)/C=C\C(=O)O)c2c[nH]c3ccccc23)c2ccccc2n1C (configuration not stated),-5% (inactive)
14,CC(C)/C(Cl)=N\OC(=O)Nc1ccc(F)cc1,3% (inactive)
15,O=C1OC(=O)C2CCCC3CCCC1C32 (configuration not stated),23% (inactive)
16,CCOC(=O)C(NC(=O)c1ccccc1)(N1CCN(c2cc3c(cc2F)c(=O)c(C(=O)O)cn3C2CC2)CC1)C(F)(F)F (configuration not stated),-1% (inactive)
17,COc1ccc(NC(=S)N/N=C(\c2ccccc2)c2ccccn2)cc1,-3% (inactive)
18,C=CCC1=C(C)C(OC(=O)/C=C/c2ccccc2)CC1=O (configuration not stated),-4% (inactive)
19,NNc1c(F)c(F)cc(F)c1F,-11% (inactive)
20,COP(=O)(OC)/C(=C\C1=CN(C(c2ccccc2)(c2ccccc2)c2ccccc2)CN1)NC=O,-12% (inactive)
21,COC(=O)c1cc(-c2ccc(C)cc2)[nH]c(=O)c1C#N,-2% (inactive)

# Same assay, conditions: S. cerevisiae rad52 mutant growth inhibition; at 3.7 µM; stronger effect = higher value
row,Compound,growth inhibition
1,CCOP(=O)(OCC)C(Cc1ccccc1)N=C(c1ccccc1)c1ccccc1 (configuration not stated),-16% (inactive)
2,CCc1ncnc2cc(OCC3CO3)c(OC)cc12 (configuration not stated),46% (inactive)
3,CCOC(=O)[C@H]1Nc2ccccc2C2c3ccccc3CC21 (some centres not stated),-44% (inactive)
4,O=CNc1ccc2c(c1)C(=O)c1ccccc1-2,15% (inactive)
5,CCOc1ccc2c(c1)c(CC(=O)O)cn2C,7% (inactive)
6,OC1CSCCCSCCSCCCSC1,-55% (inactive)
7,N#Cc1c(N)[nH]c2ccc(Sc3ccccc3)cc12,0% (inactive)
8,Cc1ccc(-c2ccc(Nc3c4ccccc4nc4ccccc34)cc2)cn1,48% (inactive)
9,c1ccc2c(c1)NC(NC1Nc3ccccc3N1)N2,4% (inactive)
10,OC(COc1cccc2ccccc12)CN1CCOCC1 (configuration not stated),32% (inactive)
11,CCC/C(Cl)=N\OC(=O)Nc1ccc(Br)cc1,69% (inactive)
12,COc1ccc(/C=C2\SC(=S)N(/C=C/c3nc4ccccc4[nH]c3=O)C2=O)cc1OC,10% (inactive)
13,O=C(NNc1ccnc2cc(Cl)ccc12)/C(=C\c1ccccc1Cl)NC(=O)c1ccccc1,11% (inactive)
14,CSC1=NNC(SC)=NN1,-5% (inactive)
15,Cc1c(C2=C(Br)C(=O)N(C)C2=O)c(=O)n(C)c(=O)n1C,26% (inactive)
16,NCCNc1ccc(NCCN)c2c1C(=O)c1c(O)ccc(O)c1C2=O,83% (active)
17,Cn1c(=O)c(-c2ccccc2)c(N=[N+]=[N-])c2ccccc21,-6% (inactive)
18,CCCCCCCCCCCCCCCCCCOCC(O)COP(=O)(O)OCC1OC(n2cc(F)c(=O)[nH]c2=O)CC1O (configuration not stated),16% (inactive)
19,CCS(=O)(=O)c1ccc(/C=C/C=N/NC(=S)NCC(C)C)cc1,3% (inactive)
20,CCC(=O)Oc1c(Cl)cc(Cl)c2ccccc12,-2% (inactive)
21,COc1cc2c3c(cccc3c1)C(=O)N(CCN(C)C)C2=O,-14% (inactive)
22,CN(C)c1ccc(C(C#N)=C(C#N)C#N)cc1,-1% (inactive)
23,O=C(CCCN1CCC2(CC1)CC(=O)N(N1CCCCCC1)C2=O)c1ccc(F)cc1,34% (inactive)
24,O=C1C2C(C(=O)N1c1ccc(OCc3ccccc3)cc1)C1c3ccccc3C2C2CCCCN21 (configuration not stated),1% (inactive)
25,CCN(CC)CCC(=O)c1ccc(Oc2ccc(F)cc2)cc1,-26% (inactive)
26,O=Nc1c(NO)ccc2nn(-c3ccccc3)nc12,68% (inactive)
